Data taken from PubChem BioAssay (Tox21).
Inconclusive results are not listed. Activity calls are given as the source filed them. The call rests on the fitted dose curve; in most records, active means well fitted curve in the direction sought with a large enough effect in the repeat runs; inconclusive means weak or mixed curves; inactive means no such curve, though single readings can be large; an effect the other way counts as inactive or inconclusive.

Tests used:
[1] = Human pregnane X receptor (PXR) small molecule agonists, qHTS cell viability counter screen (AID 1346977); further: nearly all actives have a fitted effect of over 50% in size
Summary of the method: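 Fluorescence read-out (CellTiter-Fluor) of viability in PXR-Luc HepG2 cells, multiplexed with the luciferase agonist read. Compounds in DMSO added after 5hr plating; 24hr total exposure at 37C, 5% CO2.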

[2] = Caspase-3/7 induction in HepG2 cells by small molecules, qHTS assay (AID 1346978); further: nearly all actives have a fitted effect of over 15% in size
Summary of the method: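 Wild-type HepG2 cells (2,000/well) were settled 5 h at 37 C, 5% CO2, then exposed to compounds in DMSO for 17 h. Caspase-3/7 activity was read by luminescence 30 min after adding Caspase-Glo 3/7 reagent at room temperature.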

[3] = Caspase-3/7 induction in CHO-K1 cells by small molecules, qHTS cell viability counter screen (AID 1346979); further: nearly all actives have a fitted effect of over 35% in size
Summary of the method: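 CHO-K1 wt, 1,500 cells/well; 5hr pre-incubation 37C/5% CO2; compound pin transfer (DMSO); 16hr exposure; CellTiter-Fluor added, 1hr, fluorescence read.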

[4] = Caspase-3/7 induction in CHO-K1 cells by small molecules, qHTS assay (AID 1346980); further: nearly all actives have a fitted effect of over 15% in size
Summary of the method: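 Wild-type cells were seeded at 1,500 per well and settled 5 hr at 37 C, 5% CO2, then exposed to DMSO-dissolved compounds for 17 hr. Caspase-Glo 3/7 reagent was added, and luminescence was read after 30min at room temperature.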

[5] = Caspase-3/7 induction in HepG2 cells by small molecules, qHTS cell viability counter screen (AID 1346981); further: series mostly up to about 92 µM; nearly all actives have a fitted effect of over 30% in size
Summary of the method: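 After a 5-hr attachment period at 37 C and 5% CO2, wild-type HepG2 cells received compounds in DMSO. Sixteen hours later CellTiter-Fluor was dispensed and the fluorescent signal quantified after a further hour.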

[6] = biological target: Nuclear receptor subfamily 1 group I member 2 (Homo sapiens) (UniProt O75469); assay: Human pregnane X receptor (PXR) small molecule agonists, qHTS assay (AID 1346982); further: nearly all actives have a fitted effect of over 35% in size; further: potency means the concentration at half of the fitted maximal effect
Chain of Nuclear receptor subfamily 1 group I member 2 (Homo sapiens) (O75469 whole entry, looked up): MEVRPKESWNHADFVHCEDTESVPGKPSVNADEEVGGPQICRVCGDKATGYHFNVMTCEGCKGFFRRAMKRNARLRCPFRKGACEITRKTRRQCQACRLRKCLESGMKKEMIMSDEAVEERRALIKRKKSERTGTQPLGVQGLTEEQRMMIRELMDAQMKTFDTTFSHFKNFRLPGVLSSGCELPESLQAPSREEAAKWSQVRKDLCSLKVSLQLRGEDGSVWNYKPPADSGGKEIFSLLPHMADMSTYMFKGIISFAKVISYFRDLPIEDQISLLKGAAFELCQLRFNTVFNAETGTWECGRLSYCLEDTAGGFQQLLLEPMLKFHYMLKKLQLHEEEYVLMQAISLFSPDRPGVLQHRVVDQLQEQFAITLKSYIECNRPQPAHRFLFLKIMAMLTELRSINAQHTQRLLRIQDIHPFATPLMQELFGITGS
Summary of the method: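 Tox21 qHTS; PXR-Luc HepG2; compounds pinned from DMSO; 24 hr, 37 C; ONE-Glo luciferase detection, 30 min room temperature.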

[7] = biological target: Cytochrome P450 2D6 (Homo sapiens) (UniProt P10635); assay: Cytochrome P450 Family 2 Subfamily D Member 6 (CYP2D6) small molecule antagonists: luciferase reporter qHTS assay (AID 1671196); further: nearly all actives have a fitted effect of over 50% in size; further: potency means the concentration at half of the fitted maximal effect
Chain of Cytochrome P450 2D6 (Homo sapiens) (P10635 whole entry, looked up): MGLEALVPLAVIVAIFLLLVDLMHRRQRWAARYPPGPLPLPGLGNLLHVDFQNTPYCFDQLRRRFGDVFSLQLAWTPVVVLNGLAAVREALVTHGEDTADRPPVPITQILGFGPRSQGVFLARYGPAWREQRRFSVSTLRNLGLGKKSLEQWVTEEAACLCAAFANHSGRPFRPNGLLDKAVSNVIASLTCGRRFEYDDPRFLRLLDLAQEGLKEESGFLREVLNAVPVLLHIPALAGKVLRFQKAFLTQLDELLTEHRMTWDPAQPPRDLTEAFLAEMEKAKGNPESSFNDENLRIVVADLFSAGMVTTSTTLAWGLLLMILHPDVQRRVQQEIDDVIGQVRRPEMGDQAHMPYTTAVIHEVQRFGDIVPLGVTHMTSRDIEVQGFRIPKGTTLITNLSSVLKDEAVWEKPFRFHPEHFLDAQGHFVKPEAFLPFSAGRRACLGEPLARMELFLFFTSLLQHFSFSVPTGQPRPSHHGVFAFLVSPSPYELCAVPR
Summary of the method: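 Room-temperature luminescent CYP2D6 activity assay: compound preincubated 10 min with enzyme–substrate mix, NADPH-initiated reaction 1 h, detection reagent 20 min before reading.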

[8] = biological target: Nuclear receptor subfamily 1 group I member 2 (Rattus norvegicus) (UniProt Q9R1A7); assay: Rat pregnane X receptor (rPXR) activation by small molecules, qHTS assay (AID 1346983); conditions: rPXR luciferase reporter cells, One-Glo luminescence, 24 h; max activation: hits give high values; further: nearly all actives have a fitted effect of over 20% in size
Chain of Nuclear receptor subfamily 1 group I member 2 (Rattus norvegicus) (Q9R1A7 whole entry, looked up): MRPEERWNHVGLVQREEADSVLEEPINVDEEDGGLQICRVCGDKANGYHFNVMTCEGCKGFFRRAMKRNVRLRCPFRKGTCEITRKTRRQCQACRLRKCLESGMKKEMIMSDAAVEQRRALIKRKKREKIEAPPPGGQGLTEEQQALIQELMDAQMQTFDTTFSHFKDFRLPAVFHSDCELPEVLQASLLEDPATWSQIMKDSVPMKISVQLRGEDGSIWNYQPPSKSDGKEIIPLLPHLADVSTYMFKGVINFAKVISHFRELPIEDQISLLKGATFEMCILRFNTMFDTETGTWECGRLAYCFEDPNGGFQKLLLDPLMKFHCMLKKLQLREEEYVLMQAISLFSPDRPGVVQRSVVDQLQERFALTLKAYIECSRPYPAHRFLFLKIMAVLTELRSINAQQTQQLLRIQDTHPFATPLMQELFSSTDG
Summary of the method: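 Cell-based rPXR luciferase reporter assay, 2,000 cells per well, rested 5hr at 37 C before compound addition in DMSO, then 24 hr at 37 C. One-Glo reagent was added and luminescence read after 30 min at room temperature.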

[9] = biological target: Nuclear receptor subfamily 1 group I member 2 (Homo sapiens) (UniProt O75469); assay: CYP3A4 induction through human pregnane X receptor (PXR) by small molecules, qHTS assay (AID 1346984); further: nearly all actives have a fitted effect of over 40% in size
Summary of the method: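 Cells (DPX-2; HepG2 with PXR element plus CYP3A4-promoter luciferase) settled 5hr, then were treated 24hr at 37C. A 3hr, 3uM-final Luciferin-IPA step preceded luminescence measurement with One-Glo.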

[10] = biological target: Nuclear receptor subfamily 1 group I member 2 (Homo sapiens) (UniProt O75469); assay: Human pregnane X receptor (PXR) activation by small molecules, qHTS assay (AID 1346985); further: nearly all actives have a fitted effect of over 40% in size
Summary of the method: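 DPX-2 cells (HepG2 co-transfected with a PXR response element and a CYP3A4-promoter luciferase construct) were seeded at 2,000 per well, rested 5 hr at 37C, then exposed to DMSO-dissolved compounds for 24 hr. Activation was read as luciferase luminescence.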
On the % scale 0 is the no-effect control and ±100 the full control effect.

CC(C)[C@H]1CC[C@@H](C)CC1=O
inactive: Potency [1] | outcome [2] | Potency [3] | outcome [4] | Potency [5] | Potency [6] | Potency [7]

C[C@@H]1CCC[C@H](C)N1
inactive: Potency [1] | outcome [2] | Potency [3] | outcome [4] | Potency [5] | Potency [6] | max activation [8] -0.283% | Potency [9] | Potency [10] | Potency [7]

CC(C)(CCC(=O)O)C(=O)O
inactive: Potency [1] | outcome [2] | Potency [3] | outcome [4] | Potency [5] | Potency [6] | Potency [7]

CCCn1cc[n+](C)c1C
inactive: Potency [1] | outcome [2] | Potency [3] | outcome [4] | Potency [5] | Potency [6] | Potency [7]

CC(=O)N[C@H]1[C@H]([C@H](O)[C@H](O)CO)OC(C(=O)O)=C[C@@H]1N=C(N)N
inactive: Potency [1] | outcome [2] | Potency [3] | outcome [4] | Potency [5] | Potency [6] | max activation [8] -1.75% | Potency [10] | Potency [7]

Nc1ccn([C@@H]2O[C@H](CO)[C@@H](O)C2O)c(=O)n1 (some centres not stated)
inactive: Potency [1] | outcome [2] | Potency [3] | outcome [4] | Potency [5] | Potency [6] | max activation [8] -0.294% | Potency [10] | Potency [7]

CC(=O)N1C[C@H](O)C[C@H]1C(=O)O
inactive: Potency [1] | outcome [2] | Potency [3] | outcome [4] | Potency [5] | Potency [6] | max activation [8] -1.61% | Potency [9] | Potency [10] | Potency [7]

CC1(C)[C@@H]2CC[C@@]1(C)[C@H](O)C2
inactive: Potency [1] | outcome [2] | Potency [3] | outcome [4] | Potency [5] | Potency [6] | Potency [7]

CCCCCCCCCCCCCCCCCCO
inactive: Potency [1] | outcome [2] | Potency [3] | outcome [4] | Potency [5] | Potency [6] | max activation [8] -0.712% | Potency [9] | Potency [10] | Potency [7]

COc1ccnc(CS(=O)c2nc3cc(OC(F)F)ccc3[nH]2)c1OC (configuration not stated)
inactive: Potency [1] | outcome [2] | Potency [3] | outcome [4] | Potency [5]
active: Potency [6] 24.5 µM | Potency [7] 12.7 µM

CC1=CC(=O)[C@H]2C[C@@H]1C2(C)C
inactive: Potency [1] | outcome [2] | Potency [3] | outcome [4] | Potency [5] | Potency [6] | Potency [7]

CN(C)C(=O)Oc1cccc([N+](C)(C)C)c1
inactive: Potency [1] | outcome [2] | Potency [3] | outcome [4] | Potency [5] | Potency [6] | max activation [8] -2.37% | Potency [9] | Potency [10] | Potency [7]

CC(C)(C)C(=O)Oc1ccc(S(=O)(=O)Nc2ccccc2C(=O)NCC(=O)O)cc1
inactive: Potency [1] | outcome [2] | Potency [3] | outcome [4] | Potency [5] | Potency [6] | max activation [8] -2.02% | Potency [9] | Potency [10] | Potency [7]

O=CN(CCO)CCO
inactive: Potency [1] | outcome [2] | Potency [3] | outcome [4] | Potency [5] | Potency [6] | Potency [7]

CC[C@H]1OC(=O)[C@H](C)[C@@H](O[C@H]2C[C@@](C)(OC)[C@@H](O)[C@H](C)O2)[C@H](C)[C@@H](O[C@@H]2O[C@H](C)C[C@H](N(C)C)[C@H]2O)[C@](C)(OC)C[C@@H](C)C(=O)[C@H](C)[C@@H](O)[C@]1(C)O
inactive: Potency [1] | outcome [2] | Potency [3] | outcome [4] | Potency [5] | Potency [6] | max activation [8] -0.482% | Potency [9] | Potency [10] | Potency [7]

CC(C)COC(=O)c1ccc(N)cc1
inactive: Potency [1] | outcome [2] | Potency [3] | outcome [4] | Potency [5] | max activation [8] 0.562% | Potency [9] | Potency [10] | Potency [7]
active: Potency [6] 21.1 µM

[Ca+2]
active: Potency [7] 35.6 µM
inactive: Potency [1] | outcome [2] | Potency [3] | outcome [4] | Potency [5] | Potency [6]

CC1CCC(CO)CC1 (configuration not stated)
inactive: Potency [1] | outcome [2] | Potency [3] | outcome [4] | Potency [5] | Potency [6] | Potency [7]

CCOc1c(N2CCOCC2)cnn(C)c1=O
inactive: Potency [1] | outcome [2] | Potency [3] | outcome [4] | Potency [5] | Potency [6] | Potency [7]

CCCCOCCOC(=O)CCCCCCCCC(=O)OCCOCCCC
inactive: Potency [1] | outcome [2] | Potency [3] | outcome [4] | Potency [5] | Potency [6] | Potency [7]

CCOC(=O)c1ccccc1
inactive: Potency [1] | outcome [2] | Potency [3] | outcome [4] | Potency [5] | Potency [6] | Potency [7]

CN(C)CCN(C)CCN(C)C
active: Potency [6] 29.6 µM
inactive: Potency [1] | outcome [2] | Potency [3] | outcome [4] | Potency [5] | Potency [7]

CCCCc1ccc2c(n1)[C@@H](c1ccc(OC)cc1C[C@H](C)C(=O)O)[C@H](C(=O)O)[C@H]2c1ccc2c(c1)OCO2
active: Potency [7] 71 µM
inactive: Potency [1] | outcome [2] | Potency [3] | outcome [4] | Potency [5] | Potency [6]

CC1=CCC(O)(C(C)C)CC1 (configuration not stated)
inactive: Potency [1] | outcome [2] | Potency [3] | outcome [4] | Potency [5] | Potency [6] | Potency [7]

CC1=NN(c2cccc(S(=O)(=O)O)c2)C(=O)C1
inactive: Potency [1] | outcome [2] | Potency [3] | outcome [4] | Potency [5] | Potency [6] | Potency [7]

O=C(CO)[C@@H](O)[C@H](O)[C@H](O)CO
inactive: Potency [1] | outcome [2] | Potency [3] | outcome [4] | Potency [5] | Potency [6] | Potency [7]
